Data on 40 sequences can be found in the supplement of paper PMC10338343.

± gives the standard deviation.

In this assay the test system is MILI (PIWIL2) piRISC loaded with L1MC piRNA (26 nt). Kind of assay: pre-steady-state target cleavage rate (min^-1); guide: L1MC piRNA 5'p-UAACUAAAUACUAUGCAAGCUGUAGG; MIWI and MILI are mouse PIWI proteins and EfPiwi is from a freshwater sponge; tags in brackets are library labels; higher = faster piRNA-guided slicing of the target. The settings on record: auxiliary factor: 500 nM mouse GTSF1. The method, boiled down: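 A transcribed, DNA-blocked target RNA library (0.1 nM) and 1 nM active affinity-purified piRISC bearing one synthetic guide were incubated in HEPES–potassium acetate buffer at 33 °C for 0–8 or 0–960 min, either with or without 500 nM GTSF1 partner protein. Uncleaved targets were sequenced, normalised to depth and to weakly complementary targets, and pooled over three trials, with k3 capped at 0.0001 min^-1. The pre-steady-state cleavage rate was derived with a burst-and-steady-state fit.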
For UCCUGGAUGUGGUUGCAUUGUAUUUAGUUA, the “pre-steady-state target cleavage rate” value stood at 0.0353 ± 0.0089.
As to UCCUGCUAGAGCUUGCAUAGUAUUUUGUUA, the “pre-steady-state target cleavage rate” value turned out to be 0.172 ± 0.025.
“UCCUGGAUGUCGUUGCAUAGUAUUUAGUUC [g2:g18:cont:t1C]”: the “pre-steady-state target cleavage rate” value was 0.0984 ± 0.01.
In the case of UCCUGCUACAGUCUUGCAUAGUAUUUAGUUA, the “pre-steady-state target cleavage rate” value was determined as 0.222 ± 0.021.
For the sequence “UCCUGGAUGUCGAUGCAUAGUAUUUAGUUU [g2:g17:cont:t1U]”, the “pre-steady-state target cleavage rate” value was determined as 0.09 ± 0.011.
Then UCCUGGAUGUCGUUACAUAGUAUUUAGUUA, with 0.105 ± 0.011; and UCCUGGAUGUGCUUGAUAGUAUUUAGUUA, with 0.00721 ± 0.0036; and UCCUGGAUGAGCUUGCAUAGUAUAAUGUUA, with 0.229 ± 0.061.
Consider UCCUGGUCCAGCUUGCAUAGUAUUUAGUUA, for which the “pre-steady-state target cleavage rate” value worked out at 0.232 ± 0.02.
Then UCCUGGAUGUCGAUGCAUAGUACUUAGUUA, with 0.025 ± 0.0066; and UCCUGGAUGUGGAAGCAUAGUAUUUAGUUA, with 0.026 ± 0.0048.
Then UCCUGGAUCAGCAACCAUAGUAUUUAGAAA, with 0.00948 ± 0.0046; and UCCUGGAUGUCCUUGCAUAGUAUCUUAGUUA, with 0.0833 ± 0.017.
Then UCCUGGAUGAGCAUGCAUAGUUUUUAGUUA, with 0.0197 ± 0.0099; and UCCUGGAACAGCUUGCAUUGUUUUUAGUUA, with 0.0144 ± 0.0059.
Consider UCCUGGUACAGGAAGCAUAGUAUUUAGUAA, for which the “pre-steady-state target cleavage rate” value was 0.167 ± 0.023.
Then UCCUGGAUGUCCUUGCAUUGUAUUAAGUUA, with 0.0479 ± 0.012.
Then UCCUGGAAGAGCUUGCAUAGUAUUAAGUUA, with 0.21 ± 0.023; and UCCUGGAUGUCGAUGCAUAGUAUUUACGUUA, with 0.158 ± 0.033.
Then UCCUGGAUGUCGAAGCAUAGUAUUUUGUUA, with 0.0221 ± 0.0061.
As for UCCUGGAUGUCCUUGCUUAGUAUUUUGUUA, the “pre-steady-state target cleavage rate” value was 0.0587 ± 0.018.
Then UCCUGGAUGUCAUUGCAUAGUAUUUAGUUA, with 0.0928 ± 0.015; and UCCUGGAACAGCUUGCUUAGUUUUUAGUUA, with 0.0579 ± 0.012.
Then UCCUGGAUGUCGUUGUAUAGUAUUUAGUUA, with 0.151 ± 0.017; and UCCUGGUACAGCUUGCAAUGUAUUUAGUUA, with 0.0755 ± 0.013.
Then UCCUGGAUGUCGAAGCAUAGUAUCUUAGUUA, with 0.0223 ± 0.0048; and UCCUGGAUGUGCUUGCUAUGUAUUUAGUUA, with 0.00774 ± 0.0037.
As for UCCUGGAUCACGUUGCAUAGUAUUUAGUAA, the “pre-steady-state target cleavage rate” value was 0.18 ± 0.024.
Then UCCUGGAUGUCGUUGCAUAGUUUUUAGUUA, with 0.00524 ± 0.0046.
Then UCCUGGAUGUGCUAGCAUUGUAUUUAGUUA, with 0.0146 ± 0.0031.
As to UCCUCCUUCAGCUUGCAUUGUAUUUAGUUA, the “pre-steady-state target cleavage rate” value stood at 0.226 ± 0.019.
Then UCCUGGAUCAGCUUGAUAGUAUUUAGUUA, with 0.0575 ± 0.0091; and UCCUGGAUGACCUUGCAUACUAUUUAGUUA, with 0.062 ± 0.019; and UCCUGGAUGUGCUUGCAUUGUAUUUAGUUA, with 0.0666 ± 0.013.
Then UCCUGGAUGUCGUUGCAUAGUUAUUUAGUUA, with 0.00477 ± 0.0039; and UCCUGGAUGUCCUUGCUUAGUAUUUAGUUA, with 0.0537 ± 0.0095; and UCCUGGAACAGCUUGCAAUGUAUUUAGUAA, with 0.0829 ± 0.011.
Then UCCUGGAUGUCGUUGCAUAGUAUUGAGUUA, with 0.0312 ± 0.011; and UCCUGGAUCAGCUUGCAUAGUUUAUAGUUA, with 0.0204 ± 0.008; and UCCUGGAUGUCGUUGCAUAGUAUUUAGUAUA, with 0.127 ± 0.03.
